{"source": "the supplement of paper PMC3334620", "note": "Whole data set: some 33,000 sequences, median “E-score (-0.5 to 0.5)” near -0.04, cut for the highest 2% near 0.36. This excerpt belongs to a sample that is enriched for the highest values."}
{"molecular_target": "T1, Hmlalpha2 (UniProt P0CY09)", "T1 sequence": "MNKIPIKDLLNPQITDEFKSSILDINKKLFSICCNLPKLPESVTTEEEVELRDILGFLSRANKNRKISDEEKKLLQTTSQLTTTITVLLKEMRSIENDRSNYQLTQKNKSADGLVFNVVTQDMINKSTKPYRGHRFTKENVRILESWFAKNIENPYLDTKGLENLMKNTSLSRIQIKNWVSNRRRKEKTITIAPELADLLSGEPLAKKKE", "assay": "PBM E-score (8-mer binding enrichment) (E-score (-0.5 to 0.5)); higher = stronger / more preferred TF binding", "settings": "protein concentration: 200 nM; construct: GST-full length", "experimental": "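Universal 'all 10-mer' protein binding microarrays (Agilent AMADID 015681) probed with GST-tagged S. cerevisiae TFs (full-length or DBD) made by in vitro transcription/translation (PURExpress), about 100-200 nM. Bound TF was detected with fluorescent anti-GST. Each ungapped 8-mer (which stands for itself and its reverse complement) is scored by the PBM enrichment score (E-score), a modified Wilcoxon-Mann-Whitney statistic from -0.5 to +0.5, computed with the Universal PBM Analysis Suite. Scale: above 0.35 generally sequence-specific binding.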"}
{"sequence": "GTTGTACA", "PBM E-score": 0.424}
{"sequence": "AATTTACC", "PBM E-score": 0.12}
{"sequence": "GTGTATAA", "PBM E-score": 0.391}
{"sequence": "CACCGCCG", "PBM E-score": -0.288}
{"sequence": "ACCCCTAT", "PBM E-score": -0.208}
{"sequence": "ATGTAAAT", "PBM E-score": 0.477}
{"sequence": "AATATTAG", "PBM E-score": 0.0923}
{"sequence": "AGTGTAAG", "PBM E-score": 0.116}
{"sequence": "GTCACACA", "PBM E-score": 0.15}
{"sequence": "CTGGAACC", "PBM E-score": -0.109}
{"sequence": "GGGCACTA", "PBM E-score": -0.105}
{"sequence": "AGAATCTG", "PBM E-score": -0.187}
{"sequence": "ATTTACAG", "PBM E-score": 0.269}
{"sequence": "TATGTACA", "PBM E-score": 0.429}
{"sequence": "ATCAACAT", "PBM E-score": 0.44}
{"sequence": "CTAGATCC", "PBM E-score": -0.22}
{"sequence": "CTGGGGGA", "PBM E-score": -0.422}
{"sequence": "CGCGCACA", "PBM E-score": 0.133}
{"sequence": "CGAATACC", "PBM E-score": -0.0493}
{"sequence": "AAACGGGT", "PBM E-score": 0.153}
{"sequence": "ATCATAAG", "PBM E-score": -0.00054}
{"sequence": "GAATTAGC", "PBM E-score": -0.0766}
{"sequence": "ATTTCTAC", "PBM E-score": 0.234}
{"sequence": "CTTAACAA", "PBM E-score": 0.307}
{"sequence": "CTTACAAG", "PBM E-score": 0.312}
{"sequence": "ACATGTAC", "PBM E-score": 0.412}
{"sequence": "TAATGTCA", "PBM E-score": 0.155}
{"sequence": "CGTAATCC", "PBM E-score": 0.309}
{"sequence": "AACACAAG", "PBM E-score": 0.326}
{"sequence": "CCGCAGTA", "PBM E-score": -0.0882}
{"sequence": "ATGGCAAG", "PBM E-score": -0.153}
{"sequence": "CTTACAGA", "PBM E-score": 0.0289}
{"sequence": "GTTTAATA", "PBM E-score": 0.218}
{"sequence": "GTTTCCCA", "PBM E-score": -0.0865}
{"sequence": "AAGCGTGG", "PBM E-score": -0.0995}
{"sequence": "GTATTAGA", "PBM E-score": 0.289}
{"sequence": "AGATGTTG", "PBM E-score": -0.0256}
{"sequence": "ACATGAGT", "PBM E-score": 0.364}
{"sequence": "AGCATGTA", "PBM E-score": 0.458}
{"sequence": "AATGTAAC", "PBM E-score": 0.296}
{"sequence": "ACTGTAAT", "PBM E-score": 0.251}
{"sequence": "GTGGACCA", "PBM E-score": -0.0852}
{"sequence": "TCAACAGA", "PBM E-score": 0.149}
{"sequence": "ATTAATGA", "PBM E-score": 0.0848}
{"sequence": "AGGATATG", "PBM E-score": -0.0728}
{"sequence": "GCGTGTCC", "PBM E-score": 0.142}
{"sequence": "ACGTTAAA", "PBM E-score": 0.362}
{"sequence": "ACGTGTGG", "PBM E-score": 0.136}
{"sequence": "AGATTACA", "PBM E-score": 0.411}
{"sequence": "CGGTGGTA", "PBM E-score": -0.0335}
{"sequence": "ACATGTAG", "PBM E-score": 0.459}
{"sequence": "AACTAGGG", "PBM E-score": -0.094}
{"sequence": "AATCCGGT", "PBM E-score": -0.0356}
{"sequence": "ACAAGCGA", "PBM E-score": 0.112}
{"sequence": "GTGATGTA", "PBM E-score": 0.382}
{"sequence": "AACACGAA", "PBM E-score": 0.386}
{"sequence": "CGTATGTA", "PBM E-score": 0.356}
{"sequence": "ACCACGGT", "PBM E-score": -0.134}
{"sequence": "TACTGTCA", "PBM E-score": -0.0966}
{"sequence": "CTTGATCC", "PBM E-score": -0.142}
{"sequence": "GTGGGCGA", "PBM E-score": -0.04}
{"sequence": "CCACATGG", "PBM E-score": -0.0738}
{"sequence": "ATGTACTA", "PBM E-score": 0.397}
{"sequence": "AGCGTGTG", "PBM E-score": 0.249}
{"sequence": "ATATAACC", "PBM E-score": -0.0903}
{"sequence": "ATTACGTA", "PBM E-score": 0.431}
{"sequence": "AATCGTAC", "PBM E-score": 0.102}
{"sequence": "CTTGTGAA", "PBM E-score": 0.182}
{"sequence": "ATCAACAC", "PBM E-score": 0.399}
{"sequence": "GACACGAA", "PBM E-score": 0.2}
{"sequence": "TAGATATA", "PBM E-score": 0.0377}
{"sequence": "GTGTGTTA", "PBM E-score": 0.435}
{"sequence": "AGCTGCAG", "PBM E-score": -0.168}
{"sequence": "ACCTAGCC", "PBM E-score": -0.205}
{"sequence": "ACCAGGAC", "PBM E-score": 0.0306}
{"sequence": "CGTGGCTC", "PBM E-score": -0.209}
{"sequence": "AATACATT", "PBM E-score": 0.329}
{"sequence": "CCATGTAG", "PBM E-score": 0.416}
{"sequence": "ACGTGTCA", "PBM E-score": 0.392}
{"sequence": "AATTACCC", "PBM E-score": -0.0352}
{"sequence": "AAGTCGCG", "PBM E-score": 0.111}
{"sequence": "ATGTAAGG", "PBM E-score": 0.313}
{"sequence": "CCACGACA", "PBM E-score": -0.103}
{"sequence": "ACTTTCGG", "PBM E-score": -0.0932}
{"sequence": "CGGGCATC", "PBM E-score": -0.287}
{"sequence": "TTGTCAAA", "PBM E-score": 0.262}
